Here are results for 15 compounds from PubChem BioAssay.

Structures are written as SMILES. For part of these data: Entries with a potency or affinity are not part of this list. Active and inactive are the calls of the source.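 The calls were made as follows, unless noted: active = fitted half-maximal concentration within 10 nM to 100 µM, steepness 0.5 to 2, significant signal drop, low assay interference; inactive = the rest.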

The target in assay [1] is Cell division control protein 42 homolog (Homo sapiens) (UniProt P60953). Put plainly: activated mutant Cdc42 GTP-binding inhibitors, dose response, biochemical, multiplex bead flow cytometry, Bodipy-FL-GTP (AID 1333;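 active = fitted half-maximal concentration within the tested dose range, moderate curve steepness, a statistically real signal drop, and little compound fluorescence or tag-binding interference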). A general note: A flow cytometer gives signals particle by particle.
Chain of Cell division control protein 42 homolog (Homo sapiens) (P60953 whole entry, looked up): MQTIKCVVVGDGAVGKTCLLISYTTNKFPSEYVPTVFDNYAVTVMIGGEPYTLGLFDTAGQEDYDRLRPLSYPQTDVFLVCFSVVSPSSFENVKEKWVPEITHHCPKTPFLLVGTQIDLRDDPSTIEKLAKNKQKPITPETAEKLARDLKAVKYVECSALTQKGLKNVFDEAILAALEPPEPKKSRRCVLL
Assay [2] has the same target. Put plainly: wildtype Cdc42 GTP-binding inhibitors, dose response, biochemical, multiplex bead flow cytometry, Bodipy-FL-GTP (AID 1334;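 active = fitted half-maximal concentration within the tested range, moderate curve steepness, significant signal drop, and little compound fluorescence or bead-linkage interference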). As to conditions: bead-based flow cytometry, Bodipy-FL-GTP binding to GST-Cdc42; at 100 µM (top of the series) unless noted.
Assay [3] deals with GTPase HRas (Homo sapiens) (UniProt P01112). Put plainly: inhibitors of GTP binding to wildtype Ras, dose response, biochemical, multiplex bead flow cytometry (AID 1335). As to conditions: bead-based flow cytometry, Bodipy-GTP binding to GST-Ras; at 100 µM (top of the series) unless noted.
Chain of GTPase HRas (Homo sapiens) (P01112 whole entry, looked up): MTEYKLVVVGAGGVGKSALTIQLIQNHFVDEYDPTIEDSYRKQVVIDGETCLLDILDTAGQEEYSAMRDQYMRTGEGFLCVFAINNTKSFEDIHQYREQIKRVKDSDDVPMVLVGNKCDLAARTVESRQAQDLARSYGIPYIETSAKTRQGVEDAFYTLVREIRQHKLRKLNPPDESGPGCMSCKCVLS
Assay [4] relates to Ras-related protein Rab-7a (dog), GTP binding. Briefly: Rab7 GTP binding inhibitors, potency, dose response, biochemical, wildtype, multiplex bead flow cytometry (AID 1336; call rule not given here).
Assay [5] concerns the target Ras-related C3 botulinum toxin substrate 1 (Homo sapiens) (UniProt P63000). Put plainly: wildtype Rac1 GTP binding inhibitors, dose response, biochemical, multiplex bead flow cytometry (AID 1340;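 active = dose curve with midpoint inside tested range, moderate steepness, plateau gap beyond fit error, low compound glow and bead-link interference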). As to conditions: GST-Rac1 beads, Bodipy-FL-GTP binding; at 100 µM (top of the series) unless noted.
Assay [6] addresses GTPase HRas (Homo sapiens) (UniProt P01112). Put plainly: activated Ras mutant GTP binding inhibitors, dose response, biochemical, multiplex bead flow cytometry (AID 1341;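 active = dose-response curve with midpoint inside the tested range, moderate steepness, significant amplitude and little compound fluorescence or bead-attachment interference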;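 also: GST-tagged constitutively activated Ras mutant immobilized on beads and multiplexed with other GTPases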).

Regarding `CNC(=O)C(C)NS(=O)(=O)c1ccc(F)cc1` (stereo not given), the compound was classed as inactive in assay [1], in assay [4] and in assay [6]. Moreover, in assay [2], the fluorescence, percent of control (lower = inhibition) worked out at 50.9%. Moreover, the GTP binding, percent of control in assay [3] is 66.5%. This compound displayed a GTP binding signal, raw median fluorescence (lower = inhibition) (MCF (arbitrary fluorescence units)) in assay [5] of 236.
For the compound `Cn1cc(C=C2C(=O)CC(C)(C)CC2=O)c2ccccc21`, the compound was called inactive in assay [1], in assay [4] and in assay [6]. For the same compound, the fluorescence, percent of control (lower = inhibition) in assay [2] turned out to be 49.4%. For the same compound, the GTP binding, percent of control in assay [3] was 66.4%. In addition, in assay [5], the GTP binding signal, raw median fluorescence (lower = inhibition) (MCF (arbitrary fluorescence units)) is 180.
Consider `N#C/C(=C/c1ccc(O)c([N+](=O)[O-])c1)C(=O)Nc1ccccc1`, for which the compound was classed as inactive in assay [1], in assay [4] and in assay [6]. Besides, the fluorescence, percent of control (lower = inhibition) in assay [2] came to 31.5%. Also, the GTP binding, percent of control in assay [3] came out at 77.4%. The compound also came in with a GTP binding signal, raw median fluorescence (lower = inhibition) (MCF (arbitrary fluorescence units)) in assay [5] of 193.
With `Cc1ccc(N=Nc2c(N)[nH]n3c(=O)cc(-c4ccccc4)nc23)cc1`, the call in assay [1], in assay [4] and in assay [6] was inactive. In assay [2], the fluorescence, percent of control (lower = inhibition) is 64.1%. Also, in assay [3], the GTP binding, percent of control was found to be 125%. This compound registered a GTP binding signal, raw median fluorescence (lower = inhibition) (MCF (arbitrary fluorescence units)) in assay [5] of 118.
Regarding `CCOc1nnc(C)c2c(C)n(-c3cccc(Cl)c3)nc12`, the compound was called inactive in assay [1], in assay [4] and in assay [6]. In assay [2], the fluorescence, percent of control (lower = inhibition) worked out at 155%. Also, the GTP binding, percent of control in assay [3] came to 168%. The compound further returned a GTP binding signal, raw median fluorescence (lower = inhibition) (MCF (arbitrary fluorescence units)) in assay [5] of 312.
Consider `OC(CN1CCN(Cc2ccc3c(c2)OCO3)CC1)c1c[nH]c2ccccc12` (stereo not given), for which the compound was classed as inactive in assay [1], in assay [4] and in assay [6]. The fluorescence, percent of control (lower = inhibition) in assay [2] was 36.1%. This compound also showed a GTP binding, percent of control in assay [3] of 78.7%. In assay [5], this compound showed a GTP binding signal, raw median fluorescence (lower = inhibition) (MCF (arbitrary fluorescence units)) of 281.
As for `Cc1n[nH]c(=S)c2nn(-c3ccccc3)c(C)c12`, the call in assay [1], in assay [4] and in assay [6] was inactive. Besides, the fluorescence, percent of control (lower = inhibition) in assay [2] is 47.4%. This compound showed a GTP binding, percent of control in assay [3] of 63.6%. Besides, the GTP binding signal, raw median fluorescence (lower = inhibition) (MCF (arbitrary fluorescence units)) in assay [5] came to 188.
On to `CSc1nnc(C)c(/C=C/Nc2ccc(C)cc2)n1`, for which the compound was called inactive in assay [1], in assay [4] and in assay [6]. In assay [2], the fluorescence, percent of control (lower = inhibition) came to 74.9%. This compound registered a GTP binding, percent of control in assay [3] of 144%. Also, in assay [5], the GTP binding signal, raw median fluorescence (lower = inhibition) (MCF (arbitrary fluorescence units)) is 155.
`Cc1ccc(OCCn2c(SCCC(=O)O)nc3ccccc32)cc1`: the call in assay [1], in assay [4] and in assay [6] was inactive. In assay [2], the fluorescence, percent of control (lower = inhibition) stood at 61.3%. In assay [3], this compound showed a GTP binding, percent of control of 88.9%. Moreover, the GTP binding signal, raw median fluorescence (lower = inhibition) (MCF (arbitrary fluorescence units)) in assay [5] is 34.5.
As to `C=CCNc1nc(=S)[nH]c2cc(OC)c(OC)cc12`, the compound was called inactive in assay [1], in assay [4] and in assay [6]. Moreover, in assay [2], the fluorescence, percent of control (lower = inhibition) worked out at 31.2%. The GTP binding, percent of control in assay [3] is 69.1%. In assay [5], this compound gave a GTP binding signal, raw median fluorescence (lower = inhibition) (MCF (arbitrary fluorescence units)) of 148.
On to `COc1ccc(CNc2ccccc2C(=O)O)cc1`, for which the result in assay [1], in assay [4] and in assay [6] was inactive. For the same compound, in assay [2], the fluorescence, percent of control (lower = inhibition) came out at 75.9%. The same compound showed a GTP binding, percent of control in assay [3] of 93.4%. Besides, in assay [5], the GTP binding signal, raw median fluorescence (lower = inhibition) (MCF (arbitrary fluorescence units)) is 44.1.
On to `Cc1cccn2c(=O)c(/C=C3\SC(=S)N(CC(C)C)C3=O)c(NCCCOC(C)C)nc12`, for which the call in assay [1], in assay [4] and in assay [6] was inactive. In addition, the fluorescence, percent of control (lower = inhibition) in assay [2] is 58.1%. The compound further came in with a GTP binding, percent of control in assay [3] of 191%. In assay [5], this compound gave a GTP binding signal, raw median fluorescence (lower = inhibition) (MCF (arbitrary fluorescence units)) of 209.
Regarding `Cc1ccccc1C(=O)Nc1cccc(C(=O)N/N=C/c2cc(Cl)cc([N+](=O)[O-])c2O)c1`, the call in assay [1], in assay [4] and in assay [6] was inactive. Further, the fluorescence, percent of control (lower = inhibition) in assay [2] worked out at 25.1%. Further, the GTP binding, percent of control in assay [3] was determined as 74.6%. In assay [5], the GTP binding signal, raw median fluorescence (lower = inhibition) (MCF (arbitrary fluorescence units)) was found to be 191.
As for `CC(C)n1c(O)c(N=Nc2ccc(Cl)nn2)c2ccccc21`, the compound was classed as inactive in assay [1], in assay [4] and in assay [6]. Besides, the fluorescence, percent of control (lower = inhibition) in assay [2] was 69.1%. This compound showed a GTP binding, percent of control in assay [3] of 78.2%. This compound yielded a GTP binding signal, raw median fluorescence (lower = inhibition) (MCF (arbitrary fluorescence units)) in assay [5] of 196.
On to `Cc1ccc(NC(=O)CN2C(=O)S/C(=C\c3ccc(-c4cccc(C(=O)O)c4C)o3)C2=O)cc1C`, for which the compound was called inactive in assay [1], in assay [4] and in assay [6]. For the same compound, the fluorescence, percent of control (lower = inhibition) in assay [2] worked out at 107%. Also, the GTP binding, percent of control in assay [3] was 149%. In assay [5], the GTP binding signal, raw median fluorescence (lower = inhibition) (MCF (arbitrary fluorescence units)) amounted to 265.
